Laboratory results reported in the supplement of paper PMC6607015.
Counter-ions that a name gives are not always drawn.

Key:
Settings in all cases: compound concentration in added solution (µM; 5 µl added to 20 µl cells): 10; 18 h
A431 [1] = assay: LBPA endosome anti-LBPA integrated intensity (sum per cell), Z-score; higher = more LBPA staining
In short: (§1)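 Z-scores normalised in AcuityXpress are given for per-cell integrated LBPA or filipin intensity, measured whole-cell or within LBPA endosomes by MetaXpress segmentation. Cells (HeLa MZ or A431, 3,500 per well in 20 µl) were seeded onto 5 µl of 10 µM compound solution in duplicate 384-well imaging plates and fixed in 4% PFA after 18 h.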

HeLa MZ [2] = assay: as above
In short: as §1

A431 [3] = assay: whole-cell filipin (free cholesterol) integrated intensity, Z-score; higher = more cholesterol staining
In short: as §1

HeLa MZ [4] = assay: as above
In short: as §1

A431 [5] = assay: filipin (cholesterol) integrated intensity within LBPA endosomes, Z-score; higher = more cholesterol in LBPA endosomes
In short: as §1

HeLa MZ [6] = assay: as above
In short: as §1

Row | Compound | LBPA endosome anti-LBPA integrated intensity (z-score) (A431 [1]) | LBPA endosome anti-LBPA integrated intensity (z-score) (HeLa MZ [2]) | whole-cell filipin (z-score) (A431 [3]) | whole-cell filipin (z-score) (HeLa MZ [4]) | filipin (z-score) (A431 [5]) | filipin (z-score) (HeLa MZ [6])
1 | Cn1c(=O)c2c(ncn2CCO)n(C)c1=O [Etofylline] | -0.487 | -1.05 | -0.938 | -1.17 | -0.451 | -0.58
2 | c1ccc(C2CN3CCSC3=N2)cc1 (stereo not drawn) [Tetramisole hydrochloride] | -0.644 | 0.538 | -0.603 | -0.217 | -0.702 | -0.156
3 | Nc1ccc(S(=O)(=O)Nc2ncccn2)cc1 [Sulfadiazine] | -0.494 | -0.985 | -0.718 | -0.987 | -0.481 | -0.62
4 | C#C[C@]1(O)CC[C@H]2[C@@H]3[C@H](C)CC4=C(CCC(=O)C4)[C@H]3CC[C@@]21C [Tibolone] | -0.522 | -0.57 | -0.775 | -0.295 | -0.476 | -0.561
5 | NCCCCCC(=O)O [Aminocaproic acid] | -0.515 | -0.605 | -0.556 | -0.716 | -0.511 | -0.479
6 | CCCC(=O)Nc1ccc(OCC(O)CNC(C)C)c(C(C)=O)c1 (stereo not drawn) [Acebutolol hydrochloride] | -0.335 | -0.6 | -0.712 | -0.665 | -0.476 | -0.408
7 | COc1c2occc2c(OC)c2c(=O)cc(C)oc12 [Khellin] | -0.364 | -0.599 | -0.787 | -0.817 | -0.439 | -0.439
8 | OCCN1C[C@H](O)[C@@H](O)[C@H](O)[C@H]1CO [Miglitol] | -0.534 | -0.285 | -0.628 | -0.643 | -0.487 | -0.578
9 | Cc1ccc(S(=O)(=O)NC(=O)NN2CCCCCC2)cc1 [Tolazamide] | -0.639 | -1.11 | -0.852 | -0.547 | -0.571 | -0.672
10 | NC[C@@H]1O[C@H](O[C@H]2[C@@H](O)[C@H](O[C@@H]3[C@@H](O)[C@H](N)C[C@H](N)[C@H]3O[C@H]3O[C@H](CO)[C@@H](O)[C@H](O)[C@H]3N)O[C@@H]2CO)[C@H](N)[C@@H](O)[C@@H]1O [Paromomycin sulfate] | -0.396 | -0.465 | -0.35 | -0.208 | -0.425 | -0.447
11 | CCC(C)n1ncn(-c2ccc(N3CCN(c4ccc(OCC5COC(Cn6cncn6)(c6ccc(Cl)cc6Cl)O5)cc4)CC3)cc2)c1=O (stereo not drawn) [Itraconazole] | 1.31 | 0.474 | 2.3 | 2.36 | 2.02 | 1.87
12 | CN(CCOc1ccc(CC2SC(=O)NC2=O)cc1)c1ccccn1 (stereo not drawn) [Rosiglitazone Hydrochloride] | -0.367 | 0.286 | 0.193 | 0.897 | -0.277 | -0.0127
13 | C[C@@H]1CCC[C@H](C)N1NC(=O)c1ccc(Cl)c(S(N)(=O)=O)c1 [Clopamide] | -0.569 | -1.24 | -0.626 | -0.712 | -0.503 | -0.648
